RE007 growth inh: less growth of the S. pombe RE007 Vpr strain | S. pombe RE007 Vpr strain, BacTiter-Glo ATP luminescence, 24 h | Potency, µM (titrated, usually from 92.2 µM), without a hit: at the highest dose activity change, negative = less growth, hits mostly inhibitors | 360,000 tested, 0.21% active | AID 651644; active = well fitted falling curve with a large enough effect; inconclusive = small, poorly fitted or top-dose-only effect; inactive = no such curve, though single readings can be large or run the other way; also: nearly all actives have a fitted effect of over 50% in size
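Fission yeast strain RE007, carrying one chromosomally integrated HIV-1 vpr copy, was seeded at OD 0.01 in PMG+AL medium with 23 nL pinned compound. After 24 h at 30 °C and 99% humidity, viability was read by BacTiter-Glo luminescence.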
TbPYK inhibitor: T. brucei pyruvate kinase inhibition | Q57TT1 | TbPYK enzyme, Kinase-Glo Plus ATP luminescence, 45 min | Potency, µM (titrated, usually from 76.8 µM), without a hit: top-dose activity, negative = inhibition, hits mostly inhibitors | 410,000 tested, 0.12% active | AID 624173; also: nearly all actives have a fitted effect of over 50% in size
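Screened from lowest to highest concentration, compounds were pinned into TbPYK/substrate mixtures, and ADP (130 uM final) was added. Plates sat at room temperature for 45 min prior to Kinase-Glo Plus detection by luminescence.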
LmPK inh: blocks Leishmania mexicana pyruvate kinase activity. Q27686. AID 1721. Potency, µM (top dose mostly 57.5 µM), for inactives: top-dose activity change, negative = inhibition, actives largely listed as inhibitors. purified LmPK, Kinase-Glo ATP luminescence, 1 h. 290,000 tested, 0.37% active
Target sequence (Q27686 whole entry, looked up): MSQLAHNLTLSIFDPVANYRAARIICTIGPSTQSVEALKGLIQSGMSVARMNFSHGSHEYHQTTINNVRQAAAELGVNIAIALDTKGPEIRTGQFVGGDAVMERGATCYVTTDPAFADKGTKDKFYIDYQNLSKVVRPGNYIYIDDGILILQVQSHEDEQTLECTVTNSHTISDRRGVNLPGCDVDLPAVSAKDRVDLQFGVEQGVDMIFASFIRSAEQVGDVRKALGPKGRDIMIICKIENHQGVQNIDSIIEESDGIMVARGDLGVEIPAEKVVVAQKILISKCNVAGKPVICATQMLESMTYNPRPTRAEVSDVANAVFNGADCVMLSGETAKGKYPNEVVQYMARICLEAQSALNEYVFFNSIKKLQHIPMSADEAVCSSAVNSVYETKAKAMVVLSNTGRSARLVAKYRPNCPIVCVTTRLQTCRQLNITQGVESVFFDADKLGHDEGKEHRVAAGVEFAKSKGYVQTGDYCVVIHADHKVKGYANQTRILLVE
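In 50 mM imidazole pH 7.2 with 7 mM MgCl2, LmPK (0.1 nM) turned over PEP (0.5 mM) and ADP (0.1 mM) for 1 h at room temperature. Luciferase read-out of ATP.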
Sm TGR inh: blocks Schistosoma mansoni thioredoxin glutathione reductase; Potency, µM (highest dose often 114 µM), inactives show top-dose activity change, negative = inhibition, hits mostly inhibitors; AID 485364; 360,000 tested, 3% active; Q962Y6; purified TGR, DTNB reduction, TNB absorbance 405 nm; also: nearly all actives have a fitted effect of over 60% in size
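Kinetic colorimetric format: TGR-catalysed, NADPH-driven DTNB reduction monitored via TNB absorbance. Enzyme dispensed at 20 nM; compound exposure 15 min at room temperature before reaction start.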
An asterisk follows results filed as active; ? = inconclusive; . = not tested or not shown; [ ] = remark or other dose. Only some compounds are listed: those with a hit (about 3% of all), similar ones and a draw of the others. Unless noted, calls follow the shape of the dose curve; as a rule, active = well fitted curve in the direction sought with a large enough effect; inconclusive = small, poorly fitted or top-dose-only effect, or another doubt; inactive = no such curve, though single readings can be large; an effect the other way counts as inactive or inconclusive. % is scaled to controls: 0 for no effect and ±100 for the full control effect; potency is read from the fitted curve at half-maximal effect.

SMILES | RE007 growth inh | TbPYK inhibitor | LmPK inh | Sm TGR inh
COc1ccc(CCNC(=O)C2CCN(C(=O)c3ccc(Br)cc3)CC2)cc1OC | 1% | 3% | 6% | -7%
CCOc1ccc2[nH]c(=O)c(CN(Cc3ccco3)Cc3nnnn3Cc3ccccc3)cc2c1 | 11% | 3% | -1% | 22µM*
CC(=O)Nc1ccc(S(=O)(=O)N(C)CC(=O)OCCOc2cccc(C)c2)cc1 | -15% | 0% | -6% | 0%
COC(=O)C1=C(C)N=c2s/c(=C3\C(=O)Nc4ccccc43)c(=O)n2C1c1ccccc1 (stereo not drawn) | . | . | -4% | 50µM*
COc1ccc(CCN2C(=O)CC(Sc3ncccc3C(=O)O)C2=O)cc1OC (stereo not drawn) | -9% | -6% | -3% | 11µM*
CCN(CC)Cc1c(O)ccc2c(-c3ccccc3)cc(=O)oc12 | -11% | -1% | -1% | -36%
O=C(NNC(=O)c1cc(-c2ccco2)nc2ccccc12)c1ccccc1 | 4% | -3% | 5% | 11µM*
Cc1cccnc1C1=NOC(Cc2ccccc2)C(=O)N1Cc1ccccc1F (stereo not drawn) | 3%[18.4 µM] | 2% | . | .
Cc1ccc(C)c(-n2c(-c3csc(C)c3)n[nH]c2=S)c1 | -5% | ? | 7.9µM* | -4%
Cc1cccc(NC(=O)COC(=O)CN2C(=O)c3ccccc3C2=O)c1C | 8% | 4% | . | .
Cc1cccc(NC(=O)c2cc3c(=O)n(Cc4ccco4)ccc3nc2C)c1 | . | -3% | . | 0%
O=C(Nc1ccccc1)c1cc2ccccc2o1 | ? | -6% | 14µM* | 1%
CC(=O)Nc1ccc(S(=O)(=O)/N=C2\C(=O)c3ccccc3C([O-])=C2n2cc[n+](-c3ccccn3)c2)cc1 | -23% | -6% | -6% | 7.1µM*
C=CCN1c2ccccc2[C@]23C[C@@H](C(=O)OC)N(S(=O)(=O)CCCC)C2=NC(C(=O)OC)=C(C(=O)OC)[C@H]13 | . | . | 2%[11.5 µM] | .
O=C(NC(=S)NCCc1ccccc1)c1ccccc1 | -19% | 2% | 2% | 18µM*
Cc1cccc(CS(=O)(=O)Cc2ccc(C(=O)NC(C)c3ccccc3)o2)c1 (stereo not drawn) | 7% | -3% | 6% | ?
Clc1ccccc1C(c1nnnn1Cc1ccco1)N1CCN(Cc2ccco2)CC1 (stereo not drawn) | -5% | 5% | -5% | 32µM*
COc1ccc(N(CC(=O)NCCSCc2ccco2)S(=O)(=O)c2ccc(C)cc2)cc1 | 9% | 3% | 11% | 28µM*
O=C1Nc2ccccc2/C1=N\N=C\C1=C(N2CCOCC2)C(=C\c2ccccc2)/CC1 | . | . | ? | 45µM*
O=C(CSc1ccc(C(F)(F)F)cn1)Nc1ccccc1 | 2% | -2% | 2% | 8%
COC(=O)N1C(=O)[C@](CC(C)C)(c2ccccc2)N1C(=O)OC | 2% | -5% | 0% | 7.9µM*
CC(C)Cn1nc(NC(=O)c2cccc(Cl)c2)c2cc3ccccc3nc21 | . | -4% | . | 10%
CCS(=O)(=O)Nc1cccc(C2=NN(S(=O)(=O)c3ccccc3)C(c3ccco3)C2)c1 (stereo not drawn) | -6% | -6% | 0% | 28µM*
COC(=O)CC1c2ccccc2S(=O)(=O)N1Cc1ccccc1 (stereo not drawn) | 10% | 1% | -2% | 32µM*
NC(=O)c1ccccc1N/C=C/C(=O)c1ccc(F)cc1 | . | -15% | 8.9µM* | -22%
SMILES | RE007 growth inh | TbPYK inhibitor | LmPK inh | Sm TGR inh
Cc1ccc(C)c(C(=O)COc2ccc(C)nc2[N+](=O)[O-])c1 | -1% | -14% | 2% | 11µM*
CCOC(=O)c1ccc(N2C(=O)CC(C)(CC)CC2=O)cc1 | -3% | 4% | 1% | 1%
c1cncc(C(c2nnnn2C2CCCCC2)N2CCCCC2)c1 (stereo not drawn) | -13% | 0% | 2% | 4%
COCCNP(=O)(c1ccccc1)c1nc2ccccc2s1 (stereo not drawn) | . | . | 3% | 10%
Cc1c(Br)cc(C(=O)NCc2ccco2)c(C)c1C | -12% | -12% | 2% | 35µM*
NC(c1ccccc1)c1csc(Nc2cc(Oc3ccccc3)ncn2)n1 (stereo not drawn) | -13% | -4% | . | .
CCc1nn(CC(=O)N2CCN(c3cccc(C(F)(F)F)c3)CC2)c(=O)c2cccn12 | . | 3% | . | -13%
O=C(OCc1cnc(Cl)s1)c1ccccc1Cl | -18% | 1% | -2% | 1%
CO[C@H]1[C@@H](O)[C@H](N)[C@@H](O[C@H]2O[C@@H]([C@H](C)N)CC[C@H]2N)[C@H](O)[C@@H]1N(C)C(=O)CN | . | 8% | . | .
CCNC(=S)NNC(=O)c1cc(-c2ccc(OC)cc2)nc2ccccc12 | 18µM* | -26% | ? | 4%
Cc1ccc(-c2ccc(NC(=O)C3C4C=CC(C4)C3C(=O)O)cc2)o1 (stereo not drawn) | ? | 0% | -5% | 45µM*
COc1ccc2c(c1)[C@H]1[C@H](CO2)[C@H](c2ccccc2)[C@]2(C)C(=O)N(Cc3ccc(C)cc3)CC(=O)N12 | 4% | -1% | . | .
Cc1cc(C(=O)CCl)c(C)n1Cc1ccco1 | 3% | -5% | -11% | 4µM*
Cc1ccc(/C=C/C(=O)N2CCN(c3ccc(F)cc3)CC2)o1 | . | -24% | 3% | 50µM*
CC1CN(c2ccccc2)c2nc3c(c(=O)[nH]c(=O)n3C)n2C1 (stereo not drawn) | 4% | 1% | -1% | 89µM*
Cc1nc(N=Nc2ccc(O)cc2)n[nH]1 | ? | -16% | 14µM* | -15%
COc1ccc(NC(=O)N2CC3(CCN(C(=O)c4cnccn4)CC3)C2)cc1 | . | 6% | . | .
CCOC1=C2[C@@H](CN(S(=O)(=O)c3ccc(C)cc3)[C@H]2c2ccccc2F)[C@H]2C(=O)NC(=O)[C@H]2C1 | 2% | -4% | . | .
COC(=O)C1=C(C(=O)OC)[C@@H]2N(C)c3ccccc3[C@@]23C[C@@H](C(=O)OC)N(S(=O)(=O)c2ccc([N+](=O)[O-])cc2)C3=N1 | . | . | 4%[11.5 µM] | .
N#Cc1ccc(C[C@@H](NS(=O)(=O)c2ccc(C(=O)O)cc2)C(=O)O)cc1 | . | . | . | -4%
COc1ccc(N2C(=O)C(Cl)=C(Nc3c(C)n(C)n(-c4ccccc4)c3=O)C2=O)cc1 | -3% | -21% | -14% | 0.89µM*
COc1ccccc1NC(=S)NC(=O)CC(C)C | -9% | -2% | 2% | 28µM*
COc1cc(/C=C/C(=O)O)cc(S(=O)(=O)NCc2ccco2)c1OC | -3% | -12% | 7% | 32µM*
CN(CC(=O)Nc1ccc(F)cc1)C(=O)c1cc(-c2ccco2)nc2ccccc12 | 6% | -14% | . | 11µM*
Fc1ccccc1NC(=S)Nc1ccc(Br)cc1 | -3% | -4% | -6% | 50µM*
CCCCCCCCCCCCCCCC[N+](C)(C)Cc1ccccc1 | . | 8% | . | .
COc1ccc(CC(=O)N2CCc3cc(OC)c(OC)cc3C2COc2ccc(F)cc2)cc1 (stereo not drawn) | . | 3% | . | 5%
CS(=O)(=O)c1ccc(S(=O)CC(=O)Oc2ccc(Cl)cc2)c([N+](=O)[O-])c1 (stereo not drawn) | -4% | -2% | 10% | 1.6µM*
COc1cc(NC(=O)CN2C(=O)CN(C)C2=O)c(C)cc1[N+](=O)[O-] | 14% | 4% | -5% | -22%

Screening data: PubChem, National Center for Advancing Translational Sciences (NCATS)
